D2 antagonist: HTS Assay for Allosteric Antagonists of the Human D2 Dopamine Receptor: Primary Screen for Antagonists; D(2) dopamine receptor (Homo sapiens), P14416; HEK293 TREx D2 cells, calcium flux, dopamine EC80; inhibition, % at 10 µM; 340,000 tested, 2% active; AID 485344, 2010; in the data active = inhibition above about 30%; inactive = below that, where a call was filed
Target sequence (P14416 whole entry, looked up): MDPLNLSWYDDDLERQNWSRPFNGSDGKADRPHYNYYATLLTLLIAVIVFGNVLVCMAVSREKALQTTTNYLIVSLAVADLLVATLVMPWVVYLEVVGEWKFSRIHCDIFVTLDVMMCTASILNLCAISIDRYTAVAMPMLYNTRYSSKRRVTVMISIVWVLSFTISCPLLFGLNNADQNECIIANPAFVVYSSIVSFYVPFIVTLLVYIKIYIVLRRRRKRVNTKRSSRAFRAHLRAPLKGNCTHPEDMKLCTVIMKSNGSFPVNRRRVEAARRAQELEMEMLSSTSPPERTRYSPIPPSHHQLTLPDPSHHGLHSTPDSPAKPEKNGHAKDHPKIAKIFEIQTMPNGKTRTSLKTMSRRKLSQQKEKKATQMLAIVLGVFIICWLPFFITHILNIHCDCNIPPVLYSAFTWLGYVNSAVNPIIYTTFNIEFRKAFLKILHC
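Calcium mobilization kinetics were recorded at 1 s intervals in tetracycline-induced HEK293 T-REx D2 cells, first for 180 s after compound addition and then 180 s after EC80 dopamine.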
D2 PAM-1: HTS Assay for Positive Allosteric Modulators of the Human D2 Dopamine Receptor: Primary Screen for Potentiators | D(2) dopamine receptor (Homo sapiens), P14416 | HEK293 T-REx D2, calcium flux, EC20 dopamine potentiation | potentiation, % at 10 µM | 340,000 tested, 0.34% active;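 active = potentiation over 3 SD above the plate norm, cut at about 30% in these data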
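Tetracycline-induced Hek293 Trex D2 cells, force-coupled to calcium, loaded with no-wash calcium dye. Compound added with 180 s kinetic read for agonism, then EC20 dopamine and a further 180 s read for potentiation.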
D2 ag-1: Beta-Arrestin HTS for Positive Allosteric Modulators of the Human D2 Dopamine Receptor: Agonists | D(2) dopamine receptor (Homo sapiens), P14416 | DiscoveRx PathHunter D2 beta-arrestin, luminescence, 90 min; 100% = 57 uM dopamine signal | activation, % (test concentration not listed) | 360,000 tested, 0.084% active | AID 624465, 2012; in the data active = activation above about 40%
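DiscoveRx PathHunter D2 beta-arrestin cells (2,100/well) attached overnight, then compound-stimulated 90 min at 37 C in HBSS/10 mM HEPES/0.1% Tween-20 buffer; beta-galactosidase complementation read by luminescence after 1 h at ambient temperature. Dopamine 57 uM final (EC100) as control.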
D2 ag-2: HTS Assay for Allosteric Agonists of the Human D2 Dopamine Receptor: Primary Screen for Agonists. activation, % at 2 µM. HEK293 T-REx D2 cells, calcium flux agonist mode. 340,000 tested, 0.53% active;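 active = activation over 3 SD above normal in the single-dose calcium agonist read, cut at about 30% in these data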
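Tetracycline-induced HEK293 Trex cells with D2 receptor force-coupled to calcium signaling, plated overnight at 30 C and loaded with no-wash calcium dye. Calcium flux read kinetically for 180 s after compound addition; responses flag agonists.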
D2 PAM-2: Beta-Arrestin HTS for Positive Allosteric Modulators of the Human D2 Dopamine Receptor: Potentiators; D(2) dopamine receptor (Homo sapiens), P14416; AID 624464, 2012; 360,000 tested, 0.23% active; DiscoveRx D2 beta-arrestin cells, luminescence, 90 min; 100% = 57 uM dopamine signal; potentiation, % (concentration not given with the values); in the data active = potentiation above about 50%
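PathHunter D2 cells, attached overnight at 37 deg C, received compound in DMSO plus dopamine at EC20 (50 nM final) for 90 min at 37 deg C. Beta-arrestin recruitment was read as luminescence after 1 h with detection reagent at ambient temperature.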
Each line names hits and unclear results; the compound was inactive in the other large screens. Rows were chosen to be rich in hits. Some 2.4% of all compounds tested hit in one or more screens of this group.

Cc1cccc(C)c1NC(=O)CN(Cc1ccc(Br)cc1)S(=O)(=O)c1ccccc1	none (no result: D2 antagonist, D2 ag-1, D2 PAM-2)
S=C1SCN(Cc2ccccn2)CN1Cc1ccco1	D2 antagonist 36
NC(N)=Nc1cc2ccccc2c2ccccc12	D2 antagonist 37.5, D2 ag-2 67.8 (no result: D2 ag-1, D2 PAM-2)
Cc1cccc(N2C(=O)c3cccc4c(N)ccc(c34)C2=O)c1	D2 ag-2 116.8
COc1cccc(N2CC(NC(=O)C3CC3)CC2=O)c1 (stereo unspecified)	none (no result: D2 antagonist, D2 ag-1, D2 PAM-2)
COc1ccc2[nH]cc(C(O)CN3CCN(c4ccccc4F)CC3)c2c1 (stereo unspecified)	D2 antagonist 33
COc1ccc2c(c1)CC(NC(=O)Nc1ccc(Br)c(C)c1)CO2 (stereo unspecified)	none (no result: D2 antagonist, D2 ag-1, D2 PAM-2)
C[C@H]1CCC[C@]2(O[C@@H](CCO)C[C@H](O)[C@H]2O)O1	D2 antagonist 31
CC(C)OC(=O)c1ccc(NC(=O)c2cncc(Br)c2)cc1	D2 antagonist 45
Cc1ccc(CNc2nc3ccccc3n3nnnc23)cc1	D2 PAM-2 52.0
COc1cccc(C(=O)Nc2ccccc2C(=O)OCc2cc(=O)n3nc(C4CC4)sc3n2)c1	none (no result: D2 antagonist, D2 ag-1, D2 ag-2, D2 PAM-2)
Cc1cccc(NC(=O)CSc2nc(C)cc(C)c2C(=O)Nc2ccc(Cl)cc2)c1	none (no result: D2 antagonist, D2 ag-1, D2 PAM-2)
O=C(CN1C(=O)c2cccnc2Sc2ccccc21)Nc1cc(F)ccc1F	none (no result: D2 antagonist, D2 ag-1, D2 PAM-2)
CN1CCN(CC(O)COc2ccccc2)CC1 (stereo unspecified)	D2 antagonist 32.5
Cc1nc(-c2ccc(F)cc2)c(CC(=O)N(C)CC(=O)Nc2ccc(Br)cc2C)s1	D2 antagonist 58
CC(=O)Nc1ccc(NC(=O)CCc2c(C)nc3c(c(C)nn3-c3ccc(C)cc3)c2C)cc1	none (no result: D2 antagonist, D2 ag-1, D2 PAM-2)
CC(=NCCc1c(C)[nH]c2ccc(C)cc12)C1=C(O)CC(c2ccccc2)CC1=O (stereo unspecified)	none
COc1nc2ccccc2nc1N1CCN(Cc2ccc3c(c2)OCO3)CC1	D2 antagonist 51
Cc1ccc(/C=N/NC(=O)c2cccs2)cc1[N+](=O)[O-]	D2 antagonist 35.3
Cc1ccc(NC(=O)Nc2nnc(SCC(=O)N3CCC(C)CC3)s2)cc1	none (no result: D2 antagonist, D2 ag-1, D2 PAM-2)
Nc1ccc2c(c1)Cc1cc([N+](=O)[O-])ccc1-2	D2 ag-2 46.8
O=C1CN=C(Nc2ccccc2Cl)N1c1ccccc1	D2 antagonist 36
COc1ccc(-c2cn[nH]c2-c2ccc(OCc3ccc(F)cc3)cc2O)cc1OC	D2 antagonist 44.7
Cc1cc(C)cc(NC(=O)C2CCN(S(=O)(=O)c3cccc(-c4noc(C)n4)c3)CC2)c1	none (no result: D2 antagonist, D2 ag-1, D2 PAM-2)
CCOC(=O)Cc1csc(NC(=O)COc2ccc3ccccc3c2)n1	D2 antagonist 58.7
CCOc1ccccc1NC(=O)c1ccc2c(c1)CCCN2S(C)(=O)=O	none (no result: D2 antagonist, D2 ag-1, D2 PAM-2)
COc1cc(C2CC(=O)n3c(nc4ccccc43)S2)cc(OC)c1OC (stereo unspecified)	D2 PAM-1 30 (no result: D2 ag-1, D2 PAM-2)
Cc1noc2nc(C(=O)O)nc(N3CCCCC3)c12	none (no result: D2 antagonist, D2 ag-1, D2 PAM-2)
O=C(Nc1ccn(-c2ccccc2)n1)c1ccc(Cl)cc1	D2 antagonist 63
CC(Oc1ccc(Br)cc1)C(=O)Nc1ccc(S(=O)(=O)Nc2nccs2)cc1 (stereo unspecified)	none
COc1ccccc1-c1ccc(SCC(=O)NCCc2ccccc2)nn1	D2 antagonist 48.4
COc1ccc(Cl)cc1C(=O)N1CCN(c2ccccn2)CC1	none
CCn1nc(C)c(NC(=O)CCSc2nc(-c3ccco3)cc(C(F)(F)F)n2)c1C	D2 PAM-1 31
CCOc1ccc(-n2c(SCC(=O)NC)nnc2-c2ccco2)cc1	D2 antagonist 36
COc1cccc(OCC(O)CN2CCC(Cc3ccccc3)CC2)c1 (stereo unspecified)	none
Cc1oc2cc3oc(=O)c(CCC(=O)NCCCC(=O)O)c(C)c3cc2c1C	D2 antagonist 33
N#CCCN1CCN(S(=O)(=O)c2cc(Cl)ccc2Cl)CC1	D2 PAM-1 37.2
Cn1c(=O)c2sccc2n2c(CCCC(=O)NCc3ccc(F)cc3)nnc12	D2 PAM-1 33
Cn1c(CN2CCCCC2)nc2cc(NS(=O)(=O)c3ccc(Cl)cc3)ccc21	D2 antagonist 73
COc1ccc(CCNC(=O)c2ccc(Cn3c(=O)c4ccccc4n(Cc4cccc(F)c4)c3=O)cc2)cc1OC	none (no result: D2 antagonist, D2 ag-1, D2 PAM-2)
COc1ccc(CC(=O)Nc2ccc(S(=O)(=O)NCC3CCCO3)cc2)cc1 (stereo unspecified)	D2 antagonist 32
Cc1ccc(S(=O)(=O)N(C)C)cc1NC(=S)NCCc1ccccn1	D2 antagonist 34
CCc1cccc(NC(=O)c2cc3c(=O)[nH]c4ccccc4c3n2C)c1	none (no result: D2 antagonist, D2 ag-1, D2 PAM-2)
Cc1ccc(C)c(N2CCN(CCCc3ccccc3)CC2)c1	D2 antagonist 51
Cc1cc2oc(C(=O)Nc3ccc(S(=O)(=O)Nc4nccs4)cc3)cc(=O)c2cc1Cl	D2 antagonist 34
Nc1nn(-c2ccccc2)nc1C(=O)OCc1ccccc1Br	none (no result: D2 antagonist, D2 ag-1, D2 PAM-2)
O=C1NC(Cc2ccc(O)cc2)c2nc3ccc(F)cc3c(=O)n2-c2ncccc21 (stereo unspecified)	none (no result: D2 antagonist, D2 PAM-1, D2 ag-2, D2 PAM-2)
C/C(=N\NC(=O)c1cc2ccccc2cc1O)c1ccc2c(c1)OCO2	D2 antagonist 33
CC1CC(C)CN(CCOCCSc2ccccc2)C1 (stereo unspecified)	D2 antagonist 65
COc1cc(/C=N\NC(=O)c2ccc(C)nc2)ccc1OC(=O)c1ccc2c(c1)OCO2	none (no result: D2 PAM-1)
Cc1ccc(S(=O)(=O)N(C)C)cc1NC(=O)CN1CCCC1	none
CCOc1ccc2nc(Cl)c(C3CC(c4ccccc4)=NN3C(=O)CCC(=O)O)cc2c1 (stereo unspecified)	none (no result: D2 antagonist, D2 ag-1, D2 PAM-2)
CC(C)c1ccc2oc(-c3cccc(NC(=O)c4ccc5c(c4)OCCO5)c3)nc2c1	none (no result: D2 antagonist, D2 PAM-1, D2 ag-1, D2 PAM-2)
Cc1ccc(NC(=O)c2ccc(OCc3c(C)noc3C)cc2)cc1	none (no result: D2 ag-1, D2 PAM-2)
Cc1ccc(CNC(=O)c2nnn(-c3cccc(C)c3)c2N)cc1	none (no result: D2 antagonist, D2 PAM-1, D2 ag-2)
COCOc1ccc(-c2ncc(OC)nc2NC(=O)c2ccsc2)cc1	none (no result: D2 antagonist, D2 PAM-1, D2 ag-2)
CCc1ccc(CN(C(=O)c2cc(=O)c3ccc(C)cc3o2)C2CCS(=O)(=O)C2)cc1 (stereo unspecified)	none (no result: D2 antagonist, D2 ag-1, D2 PAM-2)
CCc1cccc(NC(=O)Cn2c(=O)n(-c3ccccc3C)c(=O)c3c2c2cc(C)ccc2n3C)c1	none (no result: D2 antagonist, D2 ag-1, D2 PAM-2)
Cc1ccc(C(=O)c2c(C)oc3c2C(=O)C(=O)c2ccccc2-3)cc1	D2 ag-1 inconclusive, D2 PAM-2 74
Cc1cc2n(n1)CCC(=O)N2Cc1ccc(C(=O)Nc2ccc(Br)c(C)c2)cc1	none (no result: D2 antagonist, D2 ag-1, D2 PAM-2)

From PubChem BioAssay
